# Rab9 prom act – qHTS Assay for Rab9 Promoter Activators | Huh7 Rab9 promoter-luciferase reporter, luminescence, 24 h | Potency, µM (top dose mostly 9.22 µM), actives largely listed as activators | 320,000 compounds, 2.8% hits; also: nearly all actives have a fitted effect of over 60% in size
#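 Steps: seed 1500 Huh7 Rab9-luc cells per well, rest 2 h at 37 °C; add compound in DMSO; incubate 24 h; add luciferase reagent, 10 min ambient; read luminescence.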
# SMN2 splice up – qHTS Assay for Enhancers of SMN2 Splice Variant Expression; HEK293 SMN2-luciferase splicing reporter, luminescence, 30-36 h; Potency, µM (highest dose often 46.1 µM), hits mostly activators; 210,000 compounds, 2.8% hits; AID 1458, 2008; also: nearly all actives have a fitted effect of over 55% in size
#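 HEK293 cells carry an SMN2 […]–luciferase reporter in which exon 7 inclusion puts luciferase in frame. Cells were plated 10-12 h before compound addition, then incubated 30-36 h at 37C. ONE-Glo luminescence was read; sodium butyrate at 4.5 mM final served as control.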
# NPC1 prom act – qHTS Assay for NPC1 Promoter Activators. Huh7 NPC1 promoter luciferase reporter, 24 h. Potency, µM (series often up to 9.22 µM), actives largely listed as activators. 320,000 compounds, 2.4% hits; also: nearly all actives have a fitted effect of over 60% in size
#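 Luciferase expression driven by the NPC1 promoter was measured in stably transfected Huh7 cells after a 24 h compound incubation, using a luciferase reagent and a luminescence read.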
# FLuc modulator – qHTS profiling assay for firefly luciferase inhibitor/activator using purifed enzyme and Km concentrations of substrates (counterscreen for miR-21 project) | Luciferin 4-monooxygenase (Photinus pyralis), P08659 | purified FLuc, Km substrates, luminescence inhibition | Potency, µM (doses to about 57.5 µM), actives largely listed as inhibitors | 360,000 compounds, 6.9% hits | AID 588342, 2011; also: nearly all actives have a fitted effect of over 55% in size
# Target sequence (P08659 whole entry, looked up): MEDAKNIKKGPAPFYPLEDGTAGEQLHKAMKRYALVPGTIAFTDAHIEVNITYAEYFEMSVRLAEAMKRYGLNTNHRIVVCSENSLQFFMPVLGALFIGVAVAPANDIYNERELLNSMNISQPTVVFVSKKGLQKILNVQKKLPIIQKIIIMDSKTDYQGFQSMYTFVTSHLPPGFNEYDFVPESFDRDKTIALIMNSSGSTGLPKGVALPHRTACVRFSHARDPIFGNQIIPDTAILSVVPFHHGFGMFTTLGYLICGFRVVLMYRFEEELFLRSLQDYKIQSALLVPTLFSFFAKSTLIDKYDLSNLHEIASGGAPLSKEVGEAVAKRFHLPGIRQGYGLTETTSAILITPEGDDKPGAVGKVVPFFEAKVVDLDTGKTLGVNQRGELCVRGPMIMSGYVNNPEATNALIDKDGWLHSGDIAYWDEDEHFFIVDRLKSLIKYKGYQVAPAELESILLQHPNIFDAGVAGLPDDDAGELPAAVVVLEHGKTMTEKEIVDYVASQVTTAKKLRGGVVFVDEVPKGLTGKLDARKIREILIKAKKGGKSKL
#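 Purified P. pyralis luciferase, 10 nM final, with Km-level 10 uM D-luciferin and 10 uM ATP in 50 mM Tris acetate pH 7.5, 10 mM Mg acetate, 0.01% Tween-20, 0.05% BSA; 6-point qHTS titration about 60 µM downward; luminescence read.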
# KinaseGlo FLuc – Counterscreen for Luciferase (Kinase-Glo TM) Inhibition | AID 1379, 2008 | Luciferin 4-monooxygenase (Photuris pensylvanica), Q27757 | 200,000 compounds, 0.28% hits | Kinase-Glo luciferase, ATP luminescence, 8 min | Potency, µM (doses to about 38.3 µM), most hits filed as inhibitors; also: nearly all actives have a fitted effect of over 60% in size
#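 Compound is pinned into ATP-containing buffer (10 uM ATP, imidazole pH 7.2, 7 mM MgCl2). Kinase-Glo luciferase reagent is then added. Light output is recorded following an 8-min room-temperature incubation.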
# Numbers stand for hits; i = inactive; ? = inconclusive; nt = no result given; [ ] = dose if it differs, or a comment. Most compounds without a hit are left out; they make up all but 7.3% or so of the library. Calls follow the shape of the dose curve; as a rule, active = well fitted curve in the direction sought with a large enough effect; inconclusive = small, poorly fitted or top-dose-only effect, or another doubt; inactive = no such curve, though single readings can be large; an effect the other way counts as inactive or inconclusive.
SMILES,Rab9 prom act,SMN2 splice up,NPC1 prom act,FLuc modulator,KinaseGlo FLuc
COc1ccc(N2CCOCC2)c(NC(=O)c2ccc(Br)o2)c1,i,nt,i,i,nt
Cc1ccc(-c2nnc(Cc3ccc([N+](=O)[O-])cc3)o2)cc1,2.24µM,nt,?,i,i
CCc1ccc(C(=O)CC2(O)C(=O)N(Cc3ccc(C)cc3)c3ccccc32)cc1 (stereo not given),nt,i,nt,7.6µM,nt
CCNC(=S)Nc1ccc(OCc2nc3ccccc3s2)cc1,4µM,nt,3.5µM,12µM,nt
COC(=O)c1c(-c2cccs2)csc1NC(=O)c1ccc(C)cc1,nt,nt,nt,5.4µM,nt
CCCN1C(=O)S/C(=C/c2ccc(N3CCOCC3)o2)C1=O,?,nt,i,?,nt
O=C(NCCc1ccccc1)c1cccc([N+](=O)[O-])c1,i,11.2µM,i,?,i
COc1cc(/C=N/N=C(/N)c2nonc2N)cc(Br)c1OCc1cccc(C)c1,i,i,i,i,i
Cc1c(C(=O)Nc2nnc(C(F)(F)F)s2)oc2ccccc12,?,i,?,11µM,i
O=C(Nc1ccc(Cl)cc1Cl)c1ccc(Br)o1,?,nt,2.2µM,13µM,nt
CCCCC(=O)Nc1ccccc1C(=O)OCc1cc(=O)n2nc(C3CCCCC3)sc2n1,nt,nt,nt,i,nt
Cc1cccc(CCNC(=O)c2ccc3c(c2)nc2n3CCCCC2)c1,nt,nt,nt,4.8µM,nt
CSc1ncc(C(=O)NCc2ccc(C)cc2)c(-c2ccccc2)n1,nt,nt,nt,i,nt
CCC(=O)N1CCc2cc(CNC(=O)Nc3ccc(OC)cc3OC)ccc21,nt,nt,nt,i,nt
Cc1cnc(-c2nnc(N(C)C(=O)c3cccnc3)s2)cn1,i,i,i,i,i
c1ccc(C2CSc3ccccc3N2)cc1 (stereo not given),i,nt,?,21µM,nt
COc1ccc2nc(-c3ccccc3)cc(C(=O)OCC(=O)N3CCCCC3)c2c1,i,nt,i,21µM,nt
CC(C)n1cc(/C=N\NC(=O)c2cc3c(ccc4ccccc43)o2)c2ccccc21,i,i,i,?,i
CC(C)CCNC(=O)c1ccc(-c2ccccc2)cc1,3.5µM,7.9µM,?,9.5µM,i
O=C(NC(=S)NCc1ccccc1)c1ccc(Br)o1,i,nt,i,i,nt
Nc1nc2sc3c(c2cc1C(=O)NCC(=O)O)CCCC3,i,nt,i,0.95µM,nt
N/C(=N\OC(=O)c1ccoc1)c1ccc(Br)cc1,3.2µM,nt,2.5µM,6.7µM,nt
COCCn1c(SCC(=O)Nc2ccc(Br)cc2)nc2c([nH]c3ccccc32)c1=O,nt,nt,nt,i,nt
Cc1ccccc1OCc1nnc(SCC(=O)Nc2ccc3c(c2)oc2ccccc23)n1C,i,?,i,i,i
CCn1ccc2cc(S(=O)(=O)N3CCC(C(=O)NCc4cccc(Cl)c4)CC3)ccc21,nt,nt,nt,i,nt
SMILES,Rab9 prom act,SMN2 splice up,NPC1 prom act,FLuc modulator,KinaseGlo FLuc
COc1ccccc1NC(=O)CN1C(=O)C(c2ccc(F)cc2)=NC1(C)C,nt,i,nt,i,nt
CC1=NN(C(N)=S)C(=O)C1N=Nc1c(Br)cc(Br)cc1Br (stereo not given),i,nt,i,?,nt
O=C1C2C3C=CC(C4CC34)C2C(=O)N1/N=C/c1c[nH]c2ccccc12 (stereo not given),2µM,nt,4µM,1.9µM,nt
Cc1ccc(-n2nc3c(N4CCC(C(=O)N(C)Cc5ccccc5)CC4)nnc(C)c3c2C)cc1,nt,nt,nt,i,nt
CCOc1ccc(N/C(C)=C/C(=O)c2ccc(C)o2)cc1,?,i,?,6µM,i
CCOC(=O)C(=CNc1ccccc1Cl)C(=O)OCC,i,nt,i,i,nt
Cc1cccc(NC(=O)NNC(=O)c2cc(-c3ccccc3Cl)nc3ccccc23)c1,i,i,i,i,i
Cc1c(C(=O)/C=C/N(C)C)nnn1-c1ccc(Cl)cc1Cl,i,nt,i,?,nt
COc1cccc2cc(CC(=O)c3ccc(C)c(C)c3)c(=O)oc12,i,nt,i,17µM,nt
Cc1ccc(S(=O)(=O)n2nc(-c3ccco3)nc2SCc2ccccc2)cc1,i,16µM,i,24µM,i
CCCNCc1nnc(-c2ccccc2Cl)o1,i,i,i,i,i
Cc1ccc2c(=O)c3ccccc3n(CCCN)c2c1C,nt,nt,nt,nt,i
Cc1cc(CNC(=O)c2cccc(OC3CCN(S(=O)(=O)N(C)C)CC3)c2)on1,?,nt,3.5µM,15µM,nt
O=C1C2=C(Nc3cc([N+](=O)[O-])ccc3N2)O[C@@H]1c1c[nH]c2ccc(COc3ccccc3)cc12,nt,i[9.22 µM],nt,nt,i[7.66 µM]
O=C(c1ccc2c(c1)N(Cc1ccccc1)C(=O)c1ccccc1S2=O)N1CCC(Cc2ccccc2)CC1 (stereo not given),nt,i,nt,i,nt
Cc1ccc(/C=N/NC(=O)c2cc(-c3ccccc3)nc3ccccc23)o1,i,nt,i,12µM,nt
O=C(N/N=C/c1cccc(O)c1)N/N=C/c1cccc(O)c1,i,nt,i,5.4µM,nt
Cc1ncc(/C=C2\C(=O)Nc3ccccc32)[nH]1,i,nt,?,?,nt
C=CCn1c(C)cc(C(=O)Cn2ncc(Cl)c(Cl)c2=O)c1C,i,?,i,5.4µM,i
CCOc1ccccc1-n1nnnc1SCC(=O)NC(=O)Nc1ccc2c(c1)OCCO2,i,i,i,i,i
N/C(=N\OC(=O)CCC1CCCC1)c1ccc(Cl)cc1,i,nt,i,21µM,nt
COc1cc(/C=N/NC(=O)c2cc(-c3ccccc3OC(C)C)nc3ccccc23)ccc1O,i,?,i,i,i
O=C(COC(=O)c1cccs1)Nc1nc(-c2ccccc2)cs1,i,nt,i,i,nt
COC(=O)c1cc2c(cc1NC(=O)c1cnn(-c3ccccc3)c1-n1cccc1)OCO2,nt,i,nt,i,nt
O=C(CCCc1ccccc1)Nc1cccc([N+](=O)[O-])c1,?,nt,3.55µM,?,nt
O=C(Nc1ccc(Cl)cc1)c1ccc(-c2ccccn2)s1,2.8µM,nt,1.6µM,?,nt
Cc1ccc(SCC(=O)Nc2ccc(N3CCN(C)CC3)c(F)c2)c(C)c1,i,i,i,12µM,i
Cc1cccc(N2CCN(C(=O)c3ccc4nc(N5CCC(C)CC5)sc4c3)CC2)c1C,nt,i,nt,?,nt
C[C@@H](CO)NC(=O)c1ccc2c3n(nc2c1)-c1ccc(Cl)cc1CO3,2.82µM,nt,1.41µM,3.01µM,nt

# Compound activity: PubChem, National Center for Advancing Translational Sciences (NCATS)
